# Test results: PubChem BioAssay
# Records with an inconclusive call do not appear. Activity calls are given as the source filed them.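 Rule for the calls, unless noted: active = normalized viability below 100% at a tested concentration; inactive = the rest.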
# Experiments:
# [1] = viability loss in pontine glioma line – cell-based, SU-DIPG-XVII, MIPE5.0, CellTiter-Glo, qHTS, dose response (AID 1347060; cut-off not given, nearly all actives have AC50 up to about 26 µM;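 note: cells exposed to compound for 48 hours before viability readout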); conditions: CellTiter-Glo ATP luminescence
# [2] = viability loss in pontine glioma line – cell-based, SU-DIPG-XIII, MIPE4.0, CellTiter-Glo, qHTS, dose response (AID 1347061; cut-off not given, nearly all actives have AC50 up to about 37 µM;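 note: cells exposed to compound for 48 hours before readout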); conditions: CellTiter-Glo ATP luminescence
# [3] = viability loss in pontine glioma line – cell-based, JHH-DIPG-1, MIPE4.0, CellTiter-Glo, qHTS, dose response (AID 1347062; cut-off not given, nearly all actives have AC50 up to about 27 µM;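 note: cells exposed to compound for two days before readout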); conditions: JHH-DIPG-1 viability, CellTiter-Glo ATP luminescence
# [4] = viability loss in pontine glioma line – cell-based, SU-DIPG-IV, MIPE4.0, CellTiter-Glo, qHTS, dose response (AID 1347063; cut-off not given, nearly all actives have AC50 up to about 30 µM;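 note: compound exposure lasted 48 hours before the viability readout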); conditions: CellTiter-Glo ATP luminescence
# [5] = viability loss in pontine glioma line – cell-based, SU-DIPG-XIII, MIPE5.0, CellTiter-Glo, qHTS, dose response (AID 1347064; cut-off not given, nearly all actives have AC50 up to about 23 µM;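 note: cells exposed to compound for 48 hours before the viability read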); conditions: CellTiter-Glo ATP luminescence
# [6] = viability loss in pontine glioma line – cell-based, SU-DIPG-XXV, MIPE5.0, CellTiter-Glo, qHTS, dose response (AID 1347065; cut-off not given, nearly all actives have AC50 up to about 26 µM;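 note: cells exposed to compound for 48 hours before ATP readout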); conditions: CellTiter-Glo ATP luminescence
# [7] = growth inhibition of DIPG cells – cell-based, MIPE4.0 library, CellTiter-Glo luminescence, qHTS (AID 1347066; cut-off not given, nearly all actives have AC50 up to about 30 µM;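 note: cells exposed to compound for 48 hours before readout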); conditions: SU-DIPG-VI viability, CellTiter-Glo ATP luminescence
# [8] = JHH-DIPG-1 glioma cell viability, MIPE5.0 library, CellTiter-Glo luminescence, qHTS (AID 1347067; cut-off not given, nearly all actives have AC50 up to about 26 µM;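 note: cells exposed to compound for 48 hours before readout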); conditions: JHH-DIPG-1 glioma viability, CellTiter-Glo ATP luminescence
# [9] = growth inhibition of DIPG cells – cell-based, MIPE5.0 library, qHTS (AID 1347068; cut-off not given, nearly all actives have IC50 up to about 30 µM;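 note: cells exposed to compound for 48 hours before viability readout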); conditions: SU-DIPG-XXV viability
# [10] = viability loss with induced miR-34 in A549 – imaging, A549 dox-inducible miR-34, nuclei and caspase counts, primary screen (AID 1347080;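 active = compounds whose cell count with miR-34 switched on is under 0.7 times the count with it off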); conditions: A549 miR-34 inducible, Hoechst nuclei count, 48 h
# [11] = compounds altering HSF1 focus formation in cells – imaging, Selleck Cancer Library (AID 1347162; in the data active = plate-normalised HSF1 focus index below about 0.46); conditions: human cells, HSF1 nuclear foci imaging, at 10 µM; SSMD: measured here: HSF1 foci SSMD mean; cell count: measured here: cell number; plate-normalised HSF1 focus index: stronger effect = lower value
# [12] = MELAS cybrid and Rieske KO viability enhancers – cell-based, MELAS cybrids, Rieske KO mouse fibroblasts, CellTiter-Glo, primary screen (AID 1508586;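 active = mean z-score across replicates of 1.96 or higher in either the MELAS or the Rieske mutant cell line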;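 note: z relative to plate mean and SD of compound and empty wells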); conditions: low glucose
# [13] = drug combination growth inhibition, ovarian cancer – cell-based, oncology-focused library, rucaparib conditional, profiling panel (AID 1508598); conditions: patient-derived ovarian cancer cells, CellTiter-Glo viability, 144 h, stronger effect = lower value
# [14] = growth inhibition, single agent or in combination, cell-based, chromothripsis tumors, cisplatin or BGB combos (AID 1671449; in the data active = inhibition above about 80%;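 note: cells exposed for 96 hours; 0% = vehicle DMSO and 100% = killing by high DMSO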); conditions: LFS_MB_P medulloblastoma cells
# [15] = growth inhibition, single agent and combos, cell-based, chromothripsis tumors, cisplatin or BGB combos (AID 1671450; in the data active = inhibition above about 80%;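 note: cells exposed to compound for four days; 0% = vehicle DMSO and 100% = cell killing by high DMSO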); conditions: HDN33 neuroblastoma cells, stronger effect = higher value
# [16] = growth inhibition, single agents and combos, ICB984, cell-based, cisplatin or BGB combos, synergistic combos for chromothripsis tumors (AID 1671451; call rule not given here;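 note: cells exposed for 96 hours before readout; 0% = vehicle DMSO and 100% = killing by high DMSO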); conditions: ICB984 medulloblastoma cells, drug combinations, stronger effect = higher value
# [17] = growth inhibition, single agents and combos, HTB85, cell-based, BGB or cisplatin IC20 combos, synergistic combos for chromothripsis tumors (AID 1671453; in the data active = inhibition above about 80%;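 note: cells exposed for 96 hours before readout; 0% = vehicle DMSO and 100% = high DMSO killing control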); conditions: HTB85 osteosarcoma cells, drug combinations, stronger effect = higher value
# [18] = growth inhibition, MDA-MB-436, cell-based, BGB or cisplatin combos, synergistic combos for chromothripsis tumors (AID 1671458; call rule not given here;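 note: cells exposed for 96 hours; 0% = vehicle DMSO and 100% = killing by high DMSO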); conditions: MDA-MB-436 breast carcinoma growth inhibition, drug combinations, stronger effect = higher value
# [19] = BT084 cell growth, single and combined drugs, ICGC_MB145, cisplatin and BGB IC40 combos (AID 1671461; in the data active = inhibition above about 80%;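 note: cells exposed to drugs for 96 hours; 0% = vehicle DMSO and 100% = high DMSO full killing control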); conditions: BT084 medulloblastoma cells, drug combinations, stronger effect = higher value
# [20] = RCMB18 cell growth, single agent and combined, cisplatin and BGB IC40 combos (AID 1671462; in the data active = inhibition above about 80%;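 note: cells exposed to compound for four days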); conditions: RCMB18 medulloblastoma cells, stronger effect = higher value
structure (smiles),measurement,setting,value
O=c1cc(N2CCOCC2)oc2c(-c3cccc4c3sc3ccccc34)cccc12,AC50,[1],13.2 µM (active)
same,outcome,[2],inactive
same,AC50,[3],23.5 µM (active)
same,AC50,[4],14.8 µM (active)
same,AC50,[5],16.6 µM (active)
same,AC50,[6],14.8 µM (active)
same,AC50,[7],18.7 µM (active)
same,AC50,[8],16.6 µM (active)
same,IC50,[9],29.5 µM (active)
same,fold change,"[10]; stronger effect = lower value, cell number ratio, induced over uninduced",0.901 (inactive)
same,fold change,[10]; measured here: relative caspase fold change +Dox/-Dox,0.761
same,cell count,"[10]; measured here: total cells with miR-34 induction, stronger effect = lower value",6010
same,cell count,[10]; measured here: total cells without miR-34 induction,6670
same,SSMD,[11],-0.228
same,cell count,[11],7060
same,plate-normalised HSF1 focus index,[11],0.984 (inactive)
same,z-score,"[12]; MELAS cybrid survival, CellTiter-Glo 48 h, stronger effect = higher value",-0.264 (inactive)
same,z-score,"[12]; Rieske KO mouse fibroblast survival, CellTiter-Glo 72 h",1.08
same,viability,"[13]; at 0.000305 µM, OCI-C5x cells, with rucaparib 10 µM, 100% = cells with rucaparib alone",98.4% (active)
same,viability,"[13]; at 0.000305 µM, OCI-C5x cells, without rucaparib",106% (inactive)
same,viability,"[13]; at 0.000305 µM, OCI-P5x cells, with rucaparib 20 µM, 100% = cells with rucaparib alone",104% (inactive)
same,viability,"[13]; at 0.000305 µM, OCI-P5x cells, without rucaparib",99.9% (active)
same,viability,"[13]; at 0.00122 µM, OCI-C5x cells, with rucaparib 10 µM, 100% = cells with rucaparib alone",100% (inactive)
same,viability,"[13]; at 0.00122 µM, OCI-C5x cells, without rucaparib",104% (inactive)
same,viability,"[13]; at 0.00122 µM, OCI-P5x cells, with rucaparib 20 µM, 100% = cells with rucaparib alone",103% (inactive)
same,viability,"[13]; at 0.00122 µM, OCI-P5x cells, without rucaparib",102% (inactive)
same,viability,"[13]; at 0.00488 µM, OCI-C5x cells, with rucaparib 10 µM, 100% = cells with rucaparib alone",101% (inactive)
same,viability,"[13]; at 0.00488 µM, OCI-C5x cells, without rucaparib",103% (inactive)
same,viability,"[13]; at 0.00488 µM, OCI-P5x cells, with rucaparib 20 µM, 100% = cells with rucaparib alone",107% (inactive)
same,viability,"[13]; at 0.00488 µM, OCI-P5x cells, without rucaparib",99% (active)
same,viability,"[13]; at 0.0195 µM, OCI-C5x cells, with rucaparib 10 µM, 100% = cells with rucaparib alone",98.9% (active)
same,viability,"[13]; at 0.0195 µM, OCI-C5x cells, without rucaparib",103% (inactive)
same,viability,"[13]; at 0.0195 µM, OCI-P5x cells, with rucaparib 20 µM, 100% = cells with rucaparib alone",107% (inactive)
same,viability,"[13]; at 0.0195 µM, OCI-P5x cells, without rucaparib",92.1% (active)
same,viability,"[13]; at 0.0781 µM, OCI-C5x cells, with rucaparib 10 µM, 100% = cells with rucaparib alone",108% (inactive)
same,viability,"[13]; at 0.0781 µM, OCI-C5x cells, without rucaparib",98% (active)
same,viability,"[13]; at 0.0781 µM, OCI-P5x cells, with rucaparib 20 µM, 100% = cells with rucaparib alone",98.6% (active)
same,viability,"[13]; at 0.0781 µM, OCI-P5x cells, without rucaparib",90.1% (active)
same,viability,"[13]; at 0.313 µM, OCI-C5x cells, with rucaparib 10 µM, 100% = cells with rucaparib alone",97% (active)
same,viability,"[13]; at 0.313 µM, OCI-C5x cells, without rucaparib",99% (active)
same,viability,"[13]; at 0.313 µM, OCI-P5x cells, with rucaparib 20 µM, 100% = cells with rucaparib alone",99.1% (active)
same,viability,"[13]; at 0.313 µM, OCI-P5x cells, without rucaparib",91.6% (active)
same,viability,"[13]; at 1.25 µM, OCI-C5x cells, with rucaparib 10 µM, 100% = cells with rucaparib alone",101% (inactive)
same,viability,"[13]; at 1.25 µM, OCI-C5x cells, without rucaparib",108% (inactive)
same,viability,"[13]; at 1.25 µM, OCI-P5x cells, with rucaparib 20 µM, 100% = cells with rucaparib alone",95.4% (active)
same,viability,"[13]; at 1.25 µM, OCI-P5x cells, without rucaparib",85.4% (active)
same,viability,"[13]; at 5 µM, OCI-C5x cells, with rucaparib 10 µM, 100% = cells with rucaparib alone",66.1% (active)
same,viability,"[13]; at 5 µM, OCI-C5x cells, without rucaparib",89.5% (active)
same,viability,"[13]; at 5 µM, OCI-P5x cells, with rucaparib 20 µM, 100% = cells with rucaparib alone",49.8% (active)
same,viability,"[13]; at 5 µM, OCI-P5x cells, without rucaparib",78.7% (active)
same,inhibition,"[14]; at 0.5 µM, stronger effect = higher value",-9.52% (inactive)
same,inhibition,"[14]; measured here: combination with BGB IC20, at 0.005 µM",-35.2%
same,inhibition,"[14]; measured here: combination with BGB IC40, at 0.005 µM",-73.8%
same,inhibition,"[14]; measured here: combination with BGB IC40, at 0.05 µM",-46%
same,inhibition,"[14]; measured here: combination with cisplatin, at 0.5 µM, stronger effect = higher value",-30%
same,inhibition,"[14]; measured here: combination with cisplatin, at 5 µM, stronger effect = higher value",-29.6%
same,inhibition,"[15]; BGB combo, at 5 µM",-83.5%
same,inhibition,[15]; at 0.5 µM,-25.6% (inactive)
same,inhibition,"[15]; cisplatin combo, at 5 µM",-52%
same,inhibition,"[15]; measured here: with BGB IC20 combination, at 0.5 µM",-33.3%
same,inhibition,"[15]; measured here: with cisplatin IC20 combination, at 0.5 µM",-8.96%
same,inhibition,"[15]; single agent, at 5 µM",-28.3%
same,inhibition,"[16]; BGB IC20 combo, at 0.005 µM",-21.3%
same,inhibition,"[16]; BGB IC40 combo, at 0.005 µM",-19.1%
same,inhibition,"[16]; BGB IC40 combo, at 0.05 µM",-12.3%
same,inhibition,[16]; at 0.5 µM,-40.4% (inactive)
same,inhibition,"[16]; cisplatin combo, at 0.05 µM",-18%
same,inhibition,"[16]; cisplatin combo, at 0.5 µM",-48.2%
same,inhibition,"[16]; cisplatin combo, at 5 µM",-17.2%
same,inhibition,"[16]; measured here: 5 uM single agent, at 5 µM",-2.07%
same,inhibition,[17]; at 0.5 µM,-12.3% (inactive)
same,inhibition,"[17]; measured here: with BGB IC20, at 0.5 µM",1.92%
same,inhibition,"[17]; measured here: with BGB IC20, at 5 µM",-7.86%
same,inhibition,"[17]; measured here: with cisplatin IC20, at 0.5 µM",-21.1%
same,inhibition,"[17]; measured here: with cisplatin IC20, at 5 µM",-6.63%
same,inhibition,"[17]; single agent, at 5 µM",12.4%
same,inhibition,[18]; at 0.5 µM,-3.85% (inactive)
same,inhibition,"[18]; measured here: BGB combination, at 0.5 µM",6.02%
same,inhibition,"[18]; measured here: BGB combination, at 5 µM",9.28%
same,inhibition,"[18]; measured here: cisplatin combination, at 0.5 µM",-13%
same,inhibition,"[18]; measured here: cisplatin combination, at 5 µM",5.38%
same,inhibition,[19]; at 0.5 µM,-28.7% (inactive)
same,inhibition,"[19]; cisplatin combination, at 0.5 µM",-22.9%
same,inhibition,"[19]; cisplatin combination, at 5 µM",-216%
same,inhibition,"[19]; measured here: BGB IC40 combination 0.05 uM, at 0.05 µM",-22.7%
same,inhibition,"[19]; single agent, at 5 µM",-20.5%
same,inhibition,[20]; at 0.5 µM,-29.6% (inactive)
same,inhibition,"[20]; cisplatin combo, at 5 µM",-34.8%
same,inhibition,"[20]; measured here: BGB IC40 combination, at 0.05 µM",-8.83%
same,inhibition,"[20]; measured here: combination with cisplatin, at 0.5 µM",-51.5%
same,inhibition,"[20]; single agent, at 5 µM",0.048%
